Compound activity from PubChem.
KCNQ2 inh – blocks the rat KCNQ2 potassium channel | CHO-K1 KCNQ2, FluxOR thallium flux, 20 min; active compounds read low | 310,000 compounds, 1.1% hits | O88943 | B-score at 10 µM;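 active = fluorescence ratio B-score at most minus 3 library SDs, with starting brightness B-score within 2 library SDs, cut at about -5.5 in these data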
KCNQ2 pot – enhances the rat KCNQ2 potassium channel; O88943; 310,000 compounds, 0.54% hits; B-score at 10 µM; CHO-K1 KCNQ2, FluxOR thallium flux fluorescence; active compounds read high; AID 2239;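 active = fluorescence ratio B-score at least 3 SD of library B-scores, with initial fluorescence B-score within 3 of them, cut at about 5.3 in these data; same plate scores as AID 2156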;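 note: B-score of peak minus minimum over baseline fluorescence ratio after K+ and Tl+ stimulus; positive B-score means potentiation of KCNQ2 with more thallium influx and brighter signal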
Kir21 confirm – confirmation of mouse Kir2.1 potassium channel inhibitors | shares compounds with KCNQ2 pot | Kir2.1-expressing cells, FluxOR thallium flux fluorescence; active compounds read low | Tl flux remaining, % of negative control (active compounds read low), % at 10 µM | 2,300 compounds, 41% hits;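 active = Primary-screen hit whose thallium flux fell at least 3 control SD below untreated wells in both duplicates, with normal baseline fluorescence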;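 note: 0% = blank wells without stimulus and 100% = stimulated no-compound controls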
HEK293 ctr – counter-screen for Kir2.1 inhibitors: effect in parental HEK293 cells | shares compounds with KCNQ2 pot | FluxOR thallium flux fluorescence; 0% = unstimulated blank wells | FluxOR signal as % of negative control (100 = no effect), % at 10 µM | 2,300 compounds, 19% hits | AID 2105;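 active = dye signal at least 3 control SD above or below untreated wells in both duplicates, raw fluorescence within 3, either direction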;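 note: percent is based on the flux ratio of peak minus minimum fluorescence over baseline F0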
CHO-K1 ctr – counter-screen for KCNQ2 potentiators: effect in parental CHO-K1 cells | shares compounds with KCNQ2 pot | FluxOR thallium flux fluorescence; zero = vehicle mean+3SD, 100% = vehicle-minus-blank window | activity increase over 3SD of controls, % at 10 µM | 1,200 compounds, 43% hits | AID 2282;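 active = signal rise of at least 3 SD above the untreated control mean, in both duplicate wells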;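 note: counter screen of KCNQ2 potentiator hits so any rise reflects channel-independent effects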
KCNQ1 sel pot – tests whether KCNQ2 potentiators also act on human KCNQ1. shares compounds with KCNQ2 pot. CHO KCNQ1 stable, FluxOR thallium flux fluorescence; beyond 3SD, as % of vehicle-control signal. activation over 3SD threshold, % at 10 µM. 1,200 compounds, 28% hits. AID 2283;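 active = fluorescence ratio rise of at least 3 SD of vehicle wells above their mean, in both replicate wells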;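 note: 0% = vehicle mean plus 3 SD and 100% = vehicle minus unstimulated blank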
KCNQ2 pot conf – rat KCNQ2 channel potentiator confirmation; shares compounds with KCNQ2 pot; CHO-KCNQ2 cells, FluxOR thallium flux fluorescence; potentiation, less the hit threshold, % at 10 µM; 1,200 compounds, 68% hits; AID 2287;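 active = fluorescence ratio rising 3 SD or more over the vehicle control mean in both replicates, plus primary screen hit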;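 note: peak minus minimum thallium fluorescence divided by baseline after K/Tl stimulus; 0% = vehicle mean plus 3 SD and 100% = vehicle minus unstimulated blank difference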
Kir21 spec – tests whether KCNQ2 potentiators also affect mouse Kir2.1; shares compounds with KCNQ2 pot; HEK293 Kir2.1, FluxOR thallium flux fluorescence; activity over 3SD threshold, % at 10 µM; 1,200 compounds, 2% hits; AID 2345;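 active = fluorescence ratio rise of at least 3 SD above the vehicle-control mean, seen in both replicates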;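 note: 0% = vehicle mean plus 3 SD and 100% = vehicle minus no-stimulus blank window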
KCNQ2 W236L MoA – KCNQ2 potentiators acting on retigabine-insensitive rat KCNQ2 W236L mutant; AID 2558; 940 compounds, 10% hits; current increase over 3SD of negative controls (%), active compounds read high, % at 25 µM; CHO KCNQ2-W236L, automated patch clamp current; shares compounds with KCNQ2 pot;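 active = current increase at least 3 SD of the untreated controls above them in both duplicate recordings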
Target sequence (O88943 whole entry W236L, looked up): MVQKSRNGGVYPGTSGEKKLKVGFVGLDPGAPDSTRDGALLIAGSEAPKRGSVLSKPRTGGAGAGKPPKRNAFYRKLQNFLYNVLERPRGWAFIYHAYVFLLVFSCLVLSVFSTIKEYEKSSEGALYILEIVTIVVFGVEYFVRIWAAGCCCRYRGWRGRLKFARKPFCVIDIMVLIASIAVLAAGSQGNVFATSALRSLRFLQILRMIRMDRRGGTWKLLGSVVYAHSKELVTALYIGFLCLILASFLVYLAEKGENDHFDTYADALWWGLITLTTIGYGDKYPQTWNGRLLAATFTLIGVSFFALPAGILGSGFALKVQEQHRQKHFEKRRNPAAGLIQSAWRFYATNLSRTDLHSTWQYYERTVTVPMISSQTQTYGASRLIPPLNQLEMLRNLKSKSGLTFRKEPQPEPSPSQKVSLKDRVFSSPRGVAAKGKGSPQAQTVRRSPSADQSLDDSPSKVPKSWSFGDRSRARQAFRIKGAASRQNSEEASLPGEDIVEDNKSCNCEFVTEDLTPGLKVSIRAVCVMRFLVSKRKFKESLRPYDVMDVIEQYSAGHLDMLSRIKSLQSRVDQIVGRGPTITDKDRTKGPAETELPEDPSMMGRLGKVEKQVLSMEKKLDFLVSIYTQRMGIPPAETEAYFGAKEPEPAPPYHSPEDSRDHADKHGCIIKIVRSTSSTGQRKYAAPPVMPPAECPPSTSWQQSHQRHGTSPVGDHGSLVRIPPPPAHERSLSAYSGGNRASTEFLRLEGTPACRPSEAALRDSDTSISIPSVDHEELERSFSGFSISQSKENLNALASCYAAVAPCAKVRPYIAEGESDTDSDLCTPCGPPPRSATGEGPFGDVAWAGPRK
* hit, by the source's call. Only some compounds are listed: those with a hit (about 1.6% of all), similar ones and a draw of the others.

How did CCCCn1c(C(C)NC(=O)CC)nc2ccccc21 (configuration not stated) do in these assays?
KCNQ2 inh: inactive; KCNQ2 pot: 0.1

How did C=CCN(C(=O)c1csnn1)C(C(=O)NC1CCCC1)c1ccccc1F (configuration not stated) do in these assays?
KCNQ2 inh: inactive; KCNQ2 pot: 0.54

How did CCC(C)C(=O)Nc1nnc(SCC(=O)NC(C)(C)C)s1 (configuration not stated) do in these assays?
KCNQ2 inh: inactive; KCNQ2 pot: 0.27

What do the screens show for `CCOC(=O)c1sc(=S)n(-c2ccccc2)c1NC(C)=O`?
KCNQ2 inh: inactive; KCNQ2 pot: 7.5*; CHO-K1 ctr: 35*; KCNQ1 sel pot: 3.6*; KCNQ2 pot conf: 7.8*; Kir21 spec: -61; KCNQ2 W236L MoA: inactive

How did COc1cccc2sc(Nc3nnc(-c4ccc(F)cc4)o3)nc12 do in these assays?
KCNQ2 inh: inactive; KCNQ2 pot: 20*; Kir21 confirm: inactive; HEK293 ctr: 468%*; CHO-K1 ctr: -10; KCNQ1 sel pot: -15; KCNQ2 pot conf: 60*; Kir21 spec: -6; KCNQ2 W236L MoA: inactive

What do the screens show for `CCOC(=O)c1c(C)n(C)c2ccc(OCC(O)CNCCc3ccccc3)cc12` (configuration not stated)?
KCNQ2 inh: inactive; KCNQ2 pot: 0.08

How did CCOC(=O)C1CCN(C2=C(NS(=O)(=O)c3ccc(Cl)cc3)C(=O)c3ccccc3C2=O)CC1 do in these assays?
KCNQ2 inh: inactive

Results for CN(C)C(CNC(=O)CCc1nc2cc(Cl)ccc2n(Cc2ccccc2)c1=O)c1ccccc1 (configuration not stated) ?
KCNQ2 inh: inactive; Kir21 confirm: 74%*; HEK293 ctr: inactive

Results for O=C(COc1ncnc2sccc12)NC1CCS(=O)(=O)C1 (configuration not stated) ?
KCNQ2 inh: inactive; KCNQ2 pot: 0.41

Results for CCC(C)(C)NC(=O)CN(Cc1ccccc1Cl)C(=O)CCC(=O)Nc1cc(C)ccn1 ?
KCNQ2 inh: inactive

How did CC(C)c1nc(SCC(=O)N2CCCC2)c2c(=O)n(C)c(=O)n(C)c2n1 do in these assays?
KCNQ2 inh: inactive; KCNQ2 pot: 3.8

How did COc1ccccc1CC(=O)NC1CCCCCC1 do in these assays?
KCNQ2 inh: inactive; KCNQ2 pot: 1.9

What do the screens show for `Cc1cc(C)nc(NC(=O)c2c(F)c(F)c(F)c(C(=O)Nc3cc(C)cc(C)n3)c2F)c1`?
KCNQ2 inh: inactive

How did CCC(C)(C)NC(=O)C(c1cccc(OC)c1OC)N(C(=O)CCC(=O)Nc1cc(C)on1)C(C)C (configuration not stated) do in these assays?
KCNQ2 inh: inactive; KCNQ2 pot: 0.03

What do the screens show for `Cc1ccc(S(=O)(=O)Nc2c(O)ccc3ccccc23)cc1`?
KCNQ2 inh: inactive; KCNQ2 pot: 2.4

What do the screens show for `CCCCN1CCc2c1nc1ccc(Br)cc1c2N`?
KCNQ2 inh: inactive; KCNQ2 pot: 0.03; Kir21 confirm: 24%*; HEK293 ctr: inactive

What do the screens show for `CCOc1ccccc1C(C(=O)NC1CCCCC1)N(C(=O)c1csnn1)C1CC1` (configuration not stated)?
KCNQ2 inh: inactive; KCNQ2 pot: 1.6

How did CC(CCc1ccccc1)NC(=O)CC(C)c1ccccc1 (configuration not stated) do in these assays?
KCNQ2 inh: inactive; Kir21 confirm: 56%*; HEK293 ctr: inactive

Results for OC(CNCCC(c1ccccc1)c1ccccc1)COc1ccccc1 (configuration not stated) ?
KCNQ2 inh: inactive; Kir21 confirm: 36%*; HEK293 ctr: inactive

How did CSc1nc2sc3c(c2c(=S)[nH]1)CC(C)(C)OC3 do in these assays?
KCNQ2 inh: inactive; KCNQ2 pot: 15*; Kir21 confirm: inactive; HEK293 ctr: 401%*; CHO-K1 ctr: -15; KCNQ1 sel pot: -4; KCNQ2 pot conf: 82*; Kir21 spec: -3; KCNQ2 W236L MoA: inactive

Results for COc1ccc(/C=C2/SC(=O)N(CCC(=O)Nc3ccc(C)cc3)C2=O)cc1OC ?
KCNQ2 inh: inactive; KCNQ2 pot: 0.85

How did Cc1occc1C(=O)Nc1ccccc1C(=O)O do in these assays?
KCNQ2 inh: inactive

How did CCn1c(=O)cc(SCC(=O)NCC2CCCO2)c2ccccc21 (configuration not stated) do in these assays?
KCNQ2 inh: inactive; KCNQ2 pot: 1.1

What do the screens show for `COc1ccc(NC(=O)CC2CCCC2)cc1S(=O)(=O)N1CCCCC1`?
KCNQ2 inh: inactive; KCNQ2 pot: 1.6

What do the screens show for `O=C(Cn1c(=O)n(CC(=O)NCc2ccccc2)c2ccccc21)NCc1ccccc1`?
KCNQ2 inh: inactive

How did Cc1ccccc1N(CC(=O)NC1CCCC1)C(=O)c1oc(C(C)(C)C)cc1C do in these assays?
KCNQ2 inh: inactive

How did O=c1c2ccccc2nc(-c2cccc(Cl)c2)n1O do in these assays?
KCNQ2 inh: inactive; KCNQ2 pot: 8.7*; Kir21 confirm: inactive; HEK293 ctr: inactive; CHO-K1 ctr: 74*; KCNQ1 sel pot: -22; KCNQ2 pot conf: 46*; Kir21 spec: -26; KCNQ2 W236L MoA: inactive

Results for O=C(Cc1ccccc1)N/N=C/c1cc(Br)cc(Cl)c1O ?
KCNQ2 inh: inactive; KCNQ2 pot: 6.1*; Kir21 confirm: inactive; HEK293 ctr: inactive; CHO-K1 ctr: 4.8*; KCNQ1 sel pot: -20; KCNQ2 pot conf: 20*; Kir21 spec: -34; KCNQ2 W236L MoA: 25%*

How did CCOc1cc(CNC2CCCC2)cc(Cl)c1OCc1ccccc1 do in these assays?
KCNQ2 inh: inactive; Kir21 confirm: 34%*; HEK293 ctr: 134%*

Results for COC(CNC(=O)c1c[nH]c2ccc(S(=O)(=O)N(C)c3ccc(F)cc3)cc2c1=O)OC ?
KCNQ2 inh: inactive

How did COc1ccccc1NC(=O)C(=O)NCC(c1ccco1)N1CCc2ccccc2C1 (configuration not stated) do in these assays?
KCNQ2 inh: inactive

How did Cc1ccc(OCC(O)CNCc2ccccc2)cc1C (configuration not stated) do in these assays?
KCNQ2 inh: inactive

How did NC(=O)c1ccc(NC(=O)COC(=O)C2CC(=O)N(Cc3ccccc3)C2)cc1 (configuration not stated) do in these assays?
KCNQ2 inh: inactive; KCNQ2 pot: 0.18

How did CN1c2ccccc2C(C)(C)C12C=Nc1c(cc(N3CCOCC3)c3ccccc13)O2 (configuration not stated) do in these assays?
KCNQ2 inh: inactive

What do the screens show for `C/C=C/c1ccc(OCCN2CCc3ccccc3C2)c(OC)c1`?
KCNQ2 inh: inactive
